Source: PubChem BioAssay (NCATS)
Results filed as inconclusive are left out. Activity calls are given as the source filed them. Unless noted, calls follow the shape of the dose curve; as a rule, active = well fitted curve in the direction sought with a large enough effect; inconclusive = small, poorly fitted or top-dose-only effect, or another doubt; inactive = no such curve, though single readings can be large; an effect the other way counts as inactive or inconclusive.

Columns and labels:
[1] = Cell Proliferation Assay Versus the ED40515 IL2 Dependent ATL cell lines (AID 1053195; calls by dose curve); settings: ED40515 IL2-dependent ATL cells
Outline: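 CellTiter-Glo luminescence (15 min, RT) measured viability after 48 hours at 37C; cells were ED40515 +IL2, 1000/well, in phenol red-free RPMI with 5% FBS. Controls: DMSO and 9.2 uM bortezomib.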

[2] = High-throughput drug toxicity screening in the BPDCN cell line Gen2.2 (AID 1224824; call rule not given here;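 also: cells exposed to compounds for 48 h before reading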); settings: Gen2.2 BPDCN cells; at 45.8 µM (top of the series) unless noted
Outline: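 Readout is ATP luminescence from Gen2.2 cells after two days of drug exposure in serum-containing medium at 37 °C. Values express percent activity, with vehicle defining full signal and 9.2 uM bortezomib defining zero.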

[3] = High-throughput drug toxicity screening in the BPDCN cell line Cal-1 (AID 1224825; call rule not given here); settings: Cal-1 BPDCN cell viability, qHTS; at 45.8 µM (top of the series) unless noted
Outline: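 Viability of the BPDCN line Cal-1 is measured as ATP-based luminescence (CellTiter-Glo) following 48 h incubation with compounds. Percent activity uses DMSO-treated wells as 100% and 9.2 uM bortezomib as 0%.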

[4] = qHTS assay for measurement of the activity of small molecule inhibitors on Zika virus induced Caspase-3 activity in human iPSC derived neural progenitor cells (hNPCs) (AID 1224857); settings: hNPCs ZIKV-induced caspase-3/7, Caspase-Glo luminescence, 6 h; series mostly up to 45.7 µM; also: nearly all actives have a fitted effect of over 65% in size
Outline: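 Cells were plated at 350 per well and grown 16 to 20 hours. Compound pretreatment lasted one hour, after which ZIKV (2 FFU/cell) was added for 6 hours. Percent inhibition was normalized between uninfected and infected controls.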

[5] = qHTS assay for measurement of the activity of small molecule inhibitors on Zika virus induced Caspase-3 activity in human astrocytoma cells (AID 1224859); settings: SNB-19 ZIKV-induced caspase-3/7, luminescence, 6 h; series mostly up to 45.7 µM
Outline: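 Percent inhibition of virus-induced caspase-3/7 signal is calculated against uninfected and ZIKV-infected control cells. Cells are SNB-19, infected at 2 FFU/cell for 6 h after 1 h compound exposure.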

[6] = qHTS Screen of the MIPE 4.0 Collection Against Ewings Sarcoma (RDES) (AID 1259252); settings: RD-ES Ewing sarcoma viability, CellTiter-Glo, 48 h; series mostly up to 45.8 µM; also: potency is read from the fitted curve at half-maximal effect; nearly all actives have a fitted effect of over 35% in size
Outline: (§1)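 Measured: ATP luminescence (CellTiter-Glo) 10 min after reagent addition, following 48 h drug treatment. Relative luciferase units converted to percent activity, with no-cell wells as full and DMSO wells as zero inhibition.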

[7] = qHTS Screen of the MIPE 4.0 Collection Against Ewings Sarcoma (TC71) (AID 1259253); settings: TC71 Ewing sarcoma viability, CellTiter-Glo, 48 h; series mostly up to 45.8 µM; also: potency is read from the fitted curve at half-maximal effect; nearly all actives have a fitted effect of over 40% in size
Outline: as §1

[8] = qHTS Screen of the MIPE 4.0 Collection Against Ewings Sarcoma (TC32) (AID 1259256); settings: TC32 Ewing sarcoma viability, CellTiter-Glo, 48 h; series mostly up to 45.8 µM; also: potency is read from the fitted curve at half-maximal effect; nearly all actives have a fitted effect of over 45% in size
Outline: as §1

[9] = Identifying Small Molecule Inhibitors of Pancreatic Cancer Stem Cells (SN12C, Adherent) (AID 1259358); settings: viability/growth inhibition; series mostly up to 46.1 µM;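 also: cell survival measured after 48 h of compound exposure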; also: potency is read from the fitted curve at half-maximal effect
Outline: (§2)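 After a 4 h attachment period, compounds were pinned into wells and cultures held 48 h under standard incubator conditions. Viability was then measured as CellTiter-Glo luminescence following 10 min at room temperature.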

[10] = P-glycoprotein substrates identified in KB-8-5-11 adenocarcinoma cell line, qHTS therapeutic library screen (AID 1346987); settings: KB-8-5-11 (P-gp overexpressing) viability, CellTiter-Glo, 72 h; series mostly up to 44.5 µM; also: nearly all actives have a fitted effect of over 65% in size; also: potency is read from the fitted curve at half-maximal effect
Outline: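 Human cervical adenocarcinoma KB-8-5-11 cells, selected in colchicine to over-express P-gp and assayed without it, were exposed for 72 h to titrated compounds. An ATP-based luminescent viability signal gave AC50.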

[11] = qHTS Screen of the MIPE 4.0 Collection Against Ewings Sarcoma (EW8) (AID 1259255); settings: EW8 Ewing sarcoma viability, CellTiter-Glo, 48 h; series mostly up to 45.8 µM; also: nearly all actives have a fitted effect of over 35% in size; also: potency is read from the fitted curve at half-maximal effect
Outline: as §1

[12] = P-glycoprotein substrates identified in KB-3-1 adenocarcinoma cell line, qHTS therapeutic library screen (AID 1346986); settings: KB-3-1 parental cells viability, CellTiter-Glo, 72 h; series mostly up to 44.5 µM; also: nearly all actives have a fitted effect of over 60% in size;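 also: potency is read from the fitted curve at half-maximal effect; potency is for cytotoxicity meaning loss of cell viability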
Outline: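 Using luminescence to quantify ATP, parental and P-gp-overexpressing KB cells were compared after 72 h compound titration. KB-8-5-11 was also run with the P-gp inhibitor tariquidar.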

[13] = Natriuretic polypeptide receptor (hNpr1) antagonism - Pilot counterscreen GloSensor control cell line (AID 1347045; calls by dose curve); settings: HEK293 cGMP GloSensor cells, SNP-stimulated luminescence, 20 min; series mostly up to 38.3 µM
Outline: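 The SNP-driven cGMP luminescence signal (50 uM, 20 min, room temperature) was measured in GloSensor HEK293 control cells. Compounds were tested as a LOPAC titration series and preincubated for 30-50 min.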

[14] = qHTS assay to identify small molecule inhibitors of chordoma cells - UCH-1 (AID 1259355); settings: UCH-1 chordoma viability, CellTiter-Glo, 48 h, combination, with auranofin plus four topoisomerase inhibitors; series mostly up to 46.1 µM; also: potency is read from the fitted curve at half-maximal effect; nearly all actives have a fitted effect of over 55% in size
Outline: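 A 48hr growth-inhibition format: each drug tested at 15 concentrations together with added auranofin, camptothecin, doxorubicin, rubitecan and topotecan, with cell viability quantified as CellTiter-Glo luminescence.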

[15] = qHTS assay to identify small molecule inhibitors of chordoma cells - UCH-2 (AID 1259356); settings: UCH-2 chordoma viability, CellTiter-Glo ATP luminescence, 48 h; series mostly up to 46.1 µM
[16] = Identifying Small Molecule Inhibitors of Pancreatic Cancer Stem Cells (SN12C, Spheroid) (AID 1259360); settings: Potency: SN12C spheroid viability; series mostly up to 46.1 µM; also: potency is read from the fitted curve at half-maximal effect
Outline: (§3)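 Spheroids grown 14 days in stem cell media on hydrogel-coated nonadherent plates; 2D lines seeded directly. Compounds added after 4 h attachment, 48 h at 37C, 5% CO2; CellTiter-Glo luminescence normalized to DMSO (no inhibition) and no-cell wells (full inhibition).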

[17] = Identifying Small Molecule Inhibitors of Pancreatic Cancer Stem Cells (A278, Adherent) (AID 1259361); settings: series mostly up to 46.1 µM;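 also: viability read after 48 h compound exposure; nearly all actives have a fitted effect of over 35% in size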
Outline: as §2

[18] = Identifying Small Molecule Inhibitors of Pancreatic Cancer Stem Cells (Panc1, Adherent) (AID 1259362); settings: Potency: viability; series mostly up to 46.1 µM;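 also: compound exposure lasted 48 h before the viability read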
Outline: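 Viability is scored by CellTiter-Glo luminescence 48 h after dosing, expressed as percent activity against vehicle and no-cell references. Spheroid formats rely on cells cultured 14 days in stem cell media beforehand.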

[19] = Identifying Small Molecule Inhibitors of Pancreatic Cancer Stem Cells (Panc1, Spheroid) (AID 1259359); settings: Panc1 spheroid cancer stem cell viability; series mostly up to 46.1 µM;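 also: potency is read from the fitted curve at half-maximal effect; compound exposure lasted 48 h before reading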
Outline: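 Adherent (2D) versus sphere (3D) formats; spheres generated 14 d in SCM beforehand. Compound transferred by pin tool after 4 h, 48 h incubation, CellTiter-Glo endpoint.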

[20] = Identifying Small Molecule Inhibitors of Pancreatic Cancer Stem Cells (A2780, Spheroid) (AID 1259357); settings: Potency: A2780 spheroid viability; series mostly up to 46.1 µM;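 also: spheroids pre-formed over 14 days in stem cell medium on hydrogel; compound exposure lasted 48 h before the ATP luminescence read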
Outline: as §3

CCCS(=O)(=O)Nc1ccc(F)c(C(=O)c2c[nH]c3ncc(-c4ccc(Cl)cc4)cc23)c1F
inactive: Potency [4] | Potency [5] | Potency [9] | Potency [10]
453%: cell viability, % of control (lower = more cytotoxic) [2]
active: Potency [1] 20.9 µM | Potency [6] 13.2 µM | Potency [7] 14.8 µM | Potency [8] 20.9 µM
99.1%: viability (% of control) [3]

O=C(Nc1nc2ccccc2n1CCN1CCOCC1)c1cccc([N+](=O)[O-])c1
4.89%: viability (% of control) [3]
43.3%: cell viability, % of control (lower = more cytotoxic) [2]
active: Potency [1] 10.5 µM | Potency [6] 20.9 µM | Potency [7] 23.5 µM | Potency [11] 20.9 µM | Potency [8] 18.7 µM
inactive: Potency [4] | Potency [5] | Potency [9] | Potency [12] | Potency [10] | outcome [13]

C#Cc1cccc(Nc2ncnc3cc(OCCOC)c(OCCOC)cc23)c1
active: Potency [1] 9.35 µM | Potency [6] 4.18 µM | Potency [7] 14.8 µM | Potency [11] 23.5 µM | Potency [8] 20.9 µM | Potency [14] 0.141 µM | Potency [9] 8.33 µM | Potency [16] 16.6 µM | IC50 (viability decrease) [17] 7.43 µM
24.7%: cell viability, % of control (lower = more cytotoxic) [2]
inactive: Potency [4] | Potency [5] | outcome [15] | Potency [18]
10.9%: viability (% of control) [3]

Cc1cccc(-c2[nH]c(C(C)(C)C)nc2-c2ccc3nccnc3c2)n1
15.5%: viability (% of control) [3]
active: Potency [1] 16.6 µM | Potency [6] 16.6 µM | Potency [11] 23.5 µM | Potency [8] 20.9 µM | Potency [19] 8.33 µM | Potency [12] 3.26 µM | Potency [10] 8.2 µM
inactive: Potency [4] | Potency [5] | Potency [9] | Potency [16] | Potency [18] | outcome [13]
391%: cell viability, % of control (lower = more cytotoxic) [2]

COc1cc2nccc(Oc3ccc(NC(=O)NC4CC4)c(Cl)c3)c2cc1C(N)=O
inactive: Potency [4] | Potency [5] | Potency [16] | Potency [18] | Potency [12] | Potency [10]
10.1%: cell viability, % of control (lower = more cytotoxic) [2]
active: Potency [1] 20.9 µM | Potency [6] 0.833 µM | Potency [11] 0.469 µM | Potency [8] 1.05 µM | Potency [9] 18.7 µM
5.43%: viability (% of control) [3]

COc1nc(-c2ccc3c(c2)OCO3)n(-c2ccc(NC(=O)CSc3ccccc3)cc2)n1
inactive: Potency [4] | Potency [5] | Potency [11] | Potency [9] | Potency [16] | Potency [10]
active: Potency [1] 20.9 µM | Potency [7] 20.9 µM
127%: cell viability, % of control (lower = more cytotoxic) [2]
116%: viability (% of control) [3]

COc1cc(F)c(F)c(Nc2ccc(I)cc2F)c1NS(=O)(=O)C1(C[C@H](O)CO)CC1
82.2%: viability (% of control) [3]
inactive: Potency [4] | Potency [5] | Potency [20] | Potency [16] | Potency [12] | Potency [10]
active: Potency [1] 37.2 µM | Potency [6] 20.9 µM | Potency [8] 11.8 µM | Potency [9] 20.9 µM | IC50 (viability decrease) [17] 20.9 µM
27.8%: cell viability, % of control (lower = more cytotoxic) [2]
